Bioassay records (PubChem BioAssay)
Hits are enriched below; roughly 1.2% of the tested compounds scored in any of these assays.
PrP 5UTR inh: suppresses PrP 5' UTR mRNA reporter expression; hit rate 0.35% among 340,000; inhibition, % (concentration not given with the values); cell-based PrP 5' UTR mRNA reporter, plate reader; in the data active means inhibition above about 52%; further: 0 = median of the neutral control wells
PriA SSB inh: K. pneumoniae PriA-SSBct interaction inhibition; AlphaScreen SSBct-PriA binding, biotinylated peptide; AID 1272365; inhibition, % at 33 µM; hit rate 0.6% among 430,000; in the data active means inhibition mostly above about 37%, no sharp cut-off; inactive means mostly below about 20%;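 further: plate controls were negative control peptide for no effect and reference peptide for full effect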
PrPC TRFRET: cell surface PrPC inhibition, primary TR-FRET screen; TR-FRET read-out; AID 720596; inhibition, % at 13.8 µM; hit rate 0.43% among 370,000; P04156; in the data active means inhibition above about 24%; further: 0% = median of the test wells and 100% = reference compound wells
3CLpro inhibitor: SARS-CoV 3CLpro protease inhibition. AID 1706. recombinant SARS-CoV 3CLpro, quenched FRET peptide cleavage. hit rate 0.14% among 290,000. P0C6X7. inhibition, % at 6 µM; in the data active means inhibition above about 12%
BJeLR viability: kills HRASV12-expressing BJeLR cells; AID 1554; BJeLR (HRASV12) viability, CellTiter-Glo ATP luminescence, 48 h; hit rate 0.17% among 300,000; inhibition, % (test concentration not listed); in the data active means inhibition above about 50%
* = called active by the depositor; nt = no result given.

SMILES	PrP 5UTR inh	PriA SSB inh	PrPC TRFRET	3CLpro inhibitor	BJeLR viability
O=C(O)c1cc(I)ccn1	nt	66.6*	nt	nt	nt
CC(C)c1cc(C(C)C)c(C(C)C)c([N+](=O)[O-])c1N	nt	35.0*	nt	nt	nt
CCOc1ccc(-c2n[nH]c(=S)o2)cc1	-24.8	2.7	1.9	0.6	-2.1
Cc1nn(S(=O)(=O)c2ccccc2)c(C)c1Sc1ccc([N+](=O)[O-])cc1	7.0	18.6	8.7	6.8	-3.8
NS(=O)(=O)c1ccc(CNC(=O)c2csc(Nc3cccc(Cl)c3)n2)cc1	nt	3.0	nt	nt	nt
Cc1ccc(-c2cc(-c3ccccc3)cc(-c3ccccc3)[n+]2-c2ccccc2)cc1	-56.0	11.3	27.1*	nt	74.8*
COc1ccc(-c2cc3c(=O)n(CC(=O)NCc4ccco4)ccn3n2)cc1OC	nt	-6.0	nt	nt	nt
COc1ccc(Cl)cc1C(=O)NCC(C)(O)C1CC1 (stereo not given)	nt	-49.0	nt	nt	nt
O=C(NC[C@H](O)c1csc2ccccc12)Nc1ccccc1Cl	nt	10.0	nt	nt	nt
CCCNC(=O)C1CCN(c2ccc(SCC(=O)Nc3ccccc3C(=O)OCC)nn2)CC1	nt	4.0	nt	nt	nt
COc1ccc(C2C(=C(O)c3ccc(F)cc3)C(=O)C(=O)N2CCCN(C)C)cc1 (stereo not given)	nt	4.2	nt	nt	nt
OC(CNCCC1C=Nc2ccccc21)Cn1c2ccc(Cl)cc2c2cc(Cl)ccc21 (stereo not given)	2.0	65.3*	-8.4	-1.6	105.3*
O=c1c(NCc2ccc(Cl)cc2)nccn1-c1cccc(C(F)(F)F)c1	nt	54.0*	nt	nt	nt
Nc1ccc(-c2cc3ccccc3oc2=O)cc1	84.7*	-6.2	-24.2	-8.1	6.7
O=C(Nc1cc(-n2ccnc2)ncn1)c1cccc(C(F)(F)F)c1	nt	0.0	nt	nt	nt
CC(=O)c1ccc(C(=O)N(CCCn2ccnc2)c2nc3c(C)cc(C)cc3s2)cc1	nt	49.0*	nt	nt	nt
O=Cc1ccc2ccc3cccnc3c2n1	-8.7	81.0*	5.6	4.1	0.9
COc1ccc(Cl)c2sc(N(CCCn3ccnc3)C(=O)c3cccc(F)c3)nc12	nt	25.0	nt	nt	nt
CCCCn1cnc2c(c(-c3ccccc3)c(-c3ccccc3)n2Cc2ccco2)c1=N	nt	6.5	-10.7	6.2	62.3*
Oc1cccc2ccc[n+](CC(O)Cn3c4ccccc4c4ccccc43)c12 (stereo not given)	-14.8	73.4*	-36.3	11.7	0.3
Cc1nn(S(=O)(=O)c2ccccc2[N+](=O)[O-])c(C)c1Sc1ccccc1	nt	37.0*	nt	nt	nt
CCNC(=S)NNC(=O)c1ccccc1Cl	-18.4	-4.2	8.7	-1.8	-5.3
NS(=O)(=O)c1ccc(CCNc2cnc3cc(S(=O)(=O)N4CCCCC4)ccc3n2)cc1	nt	102.0*	nt	nt	nt
Cn1c(-c2ccc(Cl)cc2)cnc1N	-18.9	54.1*	-1.4	5.4	nt
CCOC(=O)c1sc(NC(=O)Cc2c(F)cccc2Cl)nc1C	-20.9	-18.3	4.7	7.5	9.2
SMILES	PrP 5UTR inh	PriA SSB inh	PrPC TRFRET	3CLpro inhibitor	BJeLR viability
O=C(NCc1ccc(F)cc1)C(=O)N1CCN(Cc2ccc3c(c2)OCO3)CC1	nt	-5.0	nt	nt	nt
N#Cc1c(-c2ccccc2)c(-c2ccccc2)nn(CC(=O)NNC(=O)Nc2ccc(Cl)c(Cl)c2)c1=O	-19.8	52.0*	0.8	2.4	-3.8
COc1ccc(S(=O)(=O)NCCn2ccnc2-c2ncccn2)c(C)c1	nt	81.0*	nt	nt	nt
O=C(NC1CCCCC1)C(c1cccnc1)N(C(=O)CCl)c1cccc(Cl)c1 (stereo not given)	-3.9	15.9	-0.2	2.8	88.8*
Clc1ccc(NN=Cc2cccnc2)cc1	nt	-1.9	nt	nt	nt
CC(=O)Nc1ccc(SCC(=O)N2CCN(c3ccccc3)CC2)nn1	nt	-11.0	nt	nt	nt
O=C(CSc1ncnc2c1cnn2-c1ccccc1)N1CCOCC1	nt	-14.0	nt	nt	nt
Cc1cc(NC(=O)C(=O)NCCc2ccc3c(c2)CCCN3C)c2ccccc2n1	nt	42.0*	nt	nt	nt
Cc1cc(C(=O)Nc2nnc(-c3cc(C)nn3C)o2)on1	nt	49.0*	nt	nt	nt
COc1ccc(Nc2ccnc(Nc3ccc(OC)cc3)n2)cc1	-85.1	44.9*	3.7	3.0	15.3
Nc1ccccc1Nc1cc(-c2ccccc2)nn1-c1cccc(Cl)c1	-4.5	59.0*	11.3	8.3	-3.9
Cc1cccc(NS(=O)(=O)c2cc(NC(=O)CC(=O)c3ccc([N+](=O)[O-])cc3)ccc2C)c1	nt	nt	nt	0.6	-1.5
COc1cnc(-c2ccccn2)nc1Oc1ccc(Cl)cc1	-4.9	52.3*	-3.0	5.6	-8.7
CCc1nnc(NC(=O)CSc2ccc3nnc(CCNC(=O)c4ccc(OC)cc4)n3n2)s1	nt	-23.0	nt	nt	nt
